Drawing on PubChem BioAssay (NCATS), this text covers Potency, activity change, negative = cell killing and outcome for 40 molecules.

Where “and” joins values, the source holds several entries; their conditions need not be identical. Identical values can stand only once. Results filed as inconclusive are left out. A number with no mark means an inactive call. Calls of active or inactive are those of the source. Calls follow the shape of the dose curve; as a rule, active = well fitted inhibition curve with a large enough effect; inconclusive = small, poorly fitted or top-dose-only effect; inactive = no such curve, though single readings can be large or run the other way. *1 amine or outer side, *2 acyl side, *3 side chain or, on linkers, in order; H or OH if unused. Where a SMILES comes first, the peptide text is derived from it. [ ]: non-standard residue; d: D form. X5 = CC(CC(O[*:1])C(=O)[*:2])C(=O)O; NMeV = CN[CH](C(=O)O)C(C)C; NMeA = CN[CH](C)C(=O)O; βAla = NCCC(=O)O
% is scaled to controls: 0 for no effect and ±100 for the full control effect.

This test is described as follows: Primary qHTS for inhibitors of nuclear receptor binding SET domain protein 2 (NSD2) in an RCH-ACV wild type WT cells (2C) (AID 1645877). Also: nearly all actives have a fitted effect of over 70% in size. To be noted: RCH-ACV (leukaemia line) NSD2 WT (2C) viability, CellTiter-Glo, 72 h; series mostly up to 44.9 µM. An excerpt:
Assay Provider: Jonathan D. Licht, MD
University of Florida College of Medicine, Gainesville, FL
Mutations in epigenetic regulators are common in relapsed pediatric acute lymphoblastic leukemia (ALL). Here, we uncovered the mechanism underlying the relapse of ALL driven by an activating mutation of the NSD2 histone methyltransferase (p.E1099K). […] Correction of this mutation restored glucocorticoid sensitivity. The transcriptional response to glucocorticoids was blocked in NSD2 mutant cells due to depressed glucocorticoid receptor (GR) levels and the failure of glucocorticoids to autoactivate GR expression. […] Pre-treatment of NSD2 p.E1099K cell lines and PDX samples with PRC2 inhibitors reversed glucocorticoid resistance in vitro and in vivo.
High-throughput drug screening of isogenic RCH-ACV cell lines was performed at the National Center for Advancing Translational Science (NCATS), National Institutes of Health as previously described (1). Briefly, isogenic RCH-ACV NSD2 p.E1099K mutant (9B) and WT cells (2C) were plated at 500 cells/well in a 1536-well plate with a 72-hour incubation with compounds prior to addition of CellTiter-Glo to assess cell viability. NCATS libraries screened include: NPC, MIPE 5.0, Kinase and NPACT. To determine compound activity in the qHTS assay, the concentration-response data for each sample was plotted and modeled by a four-parameter logistic fit yielding IC50 and efficacy (maximal response) values. The area under the curve (AUC) of the dose-response curve ensures both efficacy (magnitude of cell killing) and potency (concentration that elicits cell killing) are accounted for in the analysis of activity.
1. Tobie D Lee, Olivia W Lee, Kyle R Brimacombe, Lu Chen, Rajarshi Guha, Sabrina Lusvarghi, Bethilehem G Tebase, Carleen Klumpp-Thomas, Robert W Robey, Suresh V Ambudkar, Min Shen, Michael M Gottesman, Matthew D Hall. A High-Throughput Screen of a Library of Therapeutics Identifies Cytotoxic Substrates of P-glycoprotein. Mol Pharmacol. 2019, Nov;96(5):629-640.
For orientation: In qHTS, concentration-response curves come from the screen itself.
In the case of `CC[C@@]1(O)C(=O)OCc2c1cc1n(c2=O)Cc2cc3c(OC)cccc3nc2-1`, the Potency was 10.1 nM (active).
The same measure, in the same setting: in the case of `CC(=O)OC[C@]12C[C@H](O)C(C)=C[C@H]1O[C@@H]1[C@H](O)[C@@H](O)[C@@]2(C)[C@]12CO2` it was 713 nM (active); in that of `C=C[C@H]1CN2CCC1C[C@H]2[C@H](O)c1ccnc2ccccc12` (stereo not given in full), “inactive”.
Turning to `CS[C@]1(CO)C(=O)N2[C@H]3C(=CC=C[C@@H]3O)C[C@@]2(SC)C(=O)N1C`, the Potency result is “inactive”.
Take `COC(=O)CC1CC2(C(=O)c3c(O)cccc3C2(O)C(=O)OC)C(C)O1` (stereo not given): the Potency entry is “inactive”.
Still for that read-out and setting: the value for `Cc1sc2c(c1C)C(c1ccc(Cl)cc1)=NC(CC(=O)Nc1ccc(O)cc1)c1nnc(C)n1-2` (stereo not given) was 129 nM (active) and 296 nM (active).
As to `C/C=C(\C)C(=O)OC1C2C3(C)CCC(OC4CC(OC)C(OC5OC(C)C(O)C(OC)C5O)C(C)O4)CC3CCC23OC32CCC(C(C)=O)C2(C)C1OC(=O)/C(C)=C/C` (stereo not given), the activity change, negative = cell killing is -23.1% [at 9.23 µM].
Consider `C[C@]12CC[C@H](O)C[C@H]1CC[C@@H]1[C@@H]2[C@H](O)C(=O)[C@]2(C)[C@@H](c3ccc(=O)oc3)CC[C@]12O`, for which the Potency was 51.5 nM (active).
Same read-out and setting: in the case of `COC1CC(O[C@H]2CC[C@]3(C)C4CC[C@]5(C)[C@@H](C6=CC(=O)OC6)[C@@H](OC(C)=O)C[C@]5(O)C4CC[C@@H]3C2)OC(C)C1O` (stereo not given in full) it was 448 nM (active); in that of `CCC(C)C1NC(=O)C2CCCN2C(=O)C(CC(C)C(=O)O)OC(=O)CCNC(=O)C(C)N(C)C(=O)C(C(C)C)N(C)C1=O` (stereo not given) (cyclo([X5]PI[NMeV][NMeA][βAla]); configuration not given here), “inactive”; in that of `CO[C@H]1C[C@H](O[C@H]2CC[C@]3(CO)[C@H]4CC[C@]5(C)[C@@H](C6=CC(=O)OC6)CC[C@]5(O)[C@@H]4CC[C@]3(O)C2)O[C@H](C)[C@H]1O`, 79.6 nM (active).
Same read-out and setting: in the case of `C[C@@]1(CO)[C@H](O)CC[C@@]2(C)[C@H]1CC[C@H]1C[C@@H]3C[C@@]12CC[C@]3(O)CO` it was 2840 nM (active); in that of `Cc1ccc(Cn2nc(C(=O)N[C@@H]3C(C)(C)[C@@H]4CC[C@@]3(C)C4)cc2-c2ccc(Cl)c(C)c2)cc1`, “inactive”; in that of `Cc1ccc2c(c1)[C@H]1CN(C)CC[C@H]1N2C(=O)CSc1nnnn1-c1ccc(Cl)cc1`, “inactive”.
Still for that read-out and setting: in the case of `CC1CCCC(O)CCC/C=C/c2cc(O)cc(O)c2C(=O)O1` (stereo not given) it was 11300 nM (active).
Turning to `Nc1ncnc2c1ncn2[C@@H]1O[C@@H]2COP(O)(=S)O[C@H]2[C@H]1O` (stereo not given in full), the outcome was “inactive [at 9.23 µM]”.
For the molecule `Cc1sc2c(c1C)C(c1ccc(Cl)cc1)=N[C@@H](CC(N)=O)c1nnc(C)n1-2`, the Potency is 51.5 nM (active) and 148 nM (active).
The same measure, in the same setting: the value for `COc1ccc(C23CCC(=O)C=C2N(C)CC3)cc1OC` (stereo not given) was “inactive”; that for `CCCCCn1cc(C(=O)C2C(C)(C)C2(C)C)c2ccccc21` was “inactive”.
In the case of `C=CCN1CCC2(C)c3cc(O)ccc3C[C@H]1[C@H]2C`, the Potency entry was “inactive”.
For the molecule `CC(C)(C)[C@]1(O)C[C@@H]2OC(=O)C[C@@]23C(=O)O[C@@H]2OC(=O)[C@@H](O)[C@]213`, the Potency result was “inactive”.
The same measure, in the same setting: in the case of `CC[C@H]1C2CC3[C@@H]4N(C)c5ccccc5[C@]45C[C@@H]([C@H]2[C@H]5O)N3[C@@H]1O` it was “inactive”; in that of `Fc1cc(F)c2c(c1)[C@H]1C=CC[C@H]1C(c1cccnc1)N2` (stereo not given in full), 8170 nM (active).
For `CN1CN(c2ccccc2)C2(CCN(CCCC(=O)c3ccc(F)cc3)CC2)C1=O`, the Potency is 25800 nM (active).
The same measure, in the same setting: the value for `CN(C(=O)CN1C(=O)COc2cc(Cl)c(Cl)cc21)[C@@H](CN1CCCC1)c1ccc(-c2cccc(C(N)=O)c2)cc1` was 7280 nM (active); that for `CC[C@@H]1C[C@H]2CC[C@H](O2)[C@H](C)C(=O)O[C@@H](C)C[C@@H]2CC[C@@H](O2)[C@@H](C)C(=O)O[C@H](CC)C[C@H]2CC[C@H](O2)[C@H](C)C(=O)O[C@@H](C)C[C@@H]2CC[C@@H](O2)[C@@H](C)C(=O)O1` was 21.6 nM (active); that for `CCC(C)(O)C1(C(=O)O)COC(=O)C1` (stereo not given) was “inactive”.
Turning to `O=C1Nc2ccc3ncsc3c2/C1=C/c1cnc[nH]1`, the Potency is 578 nM (active).
Still for that read-out and setting: the value for `Cc1cccc([C@H](C)c2cnc[nH]2)c1C` was “inactive”.
The same measure, in the same setting: the value for `COc1ccc2c3c4n(c2c1)[C@@H](C=C(C)C)OOC(C)(C)C[C@@H]4N1C(=O)[C@@H]2CCCN2C(=O)[C@]1(O)[C@H]3OCC=C(C)C` was “inactive”; that for `COc1cc2c(cc1F)C(c1ccccc1Cl)=Nc1c(n[nH]c1C)N2` was 1030 nM (active).
The same measure, in the same setting: the value for `O=C(NCCN1CCC2(CC1)C(=O)NCN2c1cccc(F)c1)c1ccc(F)c(F)c1` was 14500 nM (active).
On to `C=CCN1CC[C@]23c4c5ccc(O)c4O[C@H]2[C@@H](O)CC[C@@]3(O)[C@H]1C5`, for which the Potency result was “inactive”.
Take `C/C=C(/C)C1C=CC2CC(C)CC(C)C2C1/C(O)=C1\C(=O)NC(CC(C)(O)C(=O)O)C1=O` (stereo not given): the Potency entry was “inactive”.
Turning to `CN1C2CCC1CC(OC(=O)N1Cc3ccccc3NC1=O)C2` (stereo not given), the Potency result is “inactive”.
The same measure, in the same setting: the value for `CC(C)=CCC[C@]1(C)C=Cc2c(O)c3c(c(CC=C(C)C)c2O1)O[C@]12C(=C[C@@H]4CC1C(C)(C)O[C@@]2(C/C=C(/C)C(=O)O)C4=O)C3=O` was 365 nM (active).
As to `C[C@]12CC[C@@H](O)C[C@@H]1CC[C@@H]1[C@@H]2CC[C@]2(C)C(=O)[C@@H](Br)C[C@@H]12`, the Potency is 10300 nM (active).
On to `CC1=CC2(O)/C=C/C(C)(O)C(O)C(O)/C=C/C(=O)OC23C(=O)NC(CC(C)C)C3C1C` (stereo not given), for which the Potency entry was “inactive”.
As to `COC1CC(O[C@H]2CC[C@]3(C=O)C4CC[C@]5(C)[C@@H](C6=CC(=O)OC6)CC[C@]5(O)[C@@H]4CC[C@@H]3C2)OC(C)C1O[C@@H]1O[C@H](CO)[C@@H](O[C@@H]2O[C@H](CO)[C@@H](O)[C@H](O)[C@H]2O)[C@H](O)[C@H]1O` (stereo not given in full), the Potency is 123 nM (active).
Still for that read-out and setting: in the case of `COc1ccc(CN(C(=O)[C@@H](N)Cc2c(C)cc(C(N)=O)cc2C)[C@@H](C)c2ncc(-c3ccccc3)[nH]2)cc1C(=O)O` it was “inactive”.
